Measured values as given in PubChem BioAssay (NCATS).
Inconclusive results are not listed. Active and inactive are the calls of the source. Unless noted, the call rests on the fitted dose curve; in most records, active means well fitted curve in either direction with a large enough effect (not every such curve was filed as active); inconclusive means small, poorly fitted or top-dose-only effect, or another doubt; inactive means flat fitted curve, though single readings scatter.

Columns and labels:
[1] = target: Lysosomal acid glucosylceramidase (Homo sapiens) (UniProt P04062); assay: Glucocerebrosidase-p2 (AID 348; in the data active means potency below about 10 µM; further: potency means the concentration at half of the fitted maximal effect); settings: purified GBA, blue fluorogenic substrate, 40 min
Procedure, shortened: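 Compounds titrated from 0.6 nM upwards against 0.2 nM enzyme in pH 5.9 citric acid/KH2PO4, taurocholate, tween-20; blue fluorogenic substrate 80 uM, 40 min room temperature, stopped and read Ex 365/Em 440 for AC50.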

[2] = AP1 Signaling Pathway (AID 357); settings: ME-180 AP-1-bla reporter, EGF-induced, beta-lactamase ratio, 5 h; at 7.69 µM (top of the series) unless noted;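 further: ME-180 reporter cells stimulated with EGF at its EC50 level; on the % scale 0 is the no-effect control and ±100 the full control effect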
Procedure, shortened: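 Beta-lactamase reporter under AP-1 response element, ME-180 background. Stimulus: EC50 EGF. Compound exposure 5 h, 37 °C. Detection: CCF4, 2.5 h RT, 460/530 nm. Values: AC50 from titration.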

[3] = target: Cytochrome P450 1A2 (Homo sapiens) (UniProt P05177); assay: p450-cyp1a2 (AID 410; calls by dose curve; further: potency means the concentration at half of the fitted maximal effect); settings: recombinant CYP1A2, luciferin-ME demethylation, luminescence; series mostly up to 57 µM
Procedure, shortened: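 Luminescent readout of luciferin formed from Luciferin-ME by human CYP1A2; data normalized against complete inhibition by 57 uM furafylline. Enzyme 20nM, substrate 100uM at Km, 100mM KPO4 buffer, 60 min reaction at room temperature.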

[4] = NFAT Signaling Pathway (AID 444); settings: Jurkat NFAT-bla M1, carbachol, beta-lactamase ratio, 5 h; at 7.69 µM (top of the series) unless noted;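 further: carbachol stimulus at about its EC50 of 1 µM final; on the % scale 0 is the no-effect control and ±100 the full control effect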
Procedure, shortened: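 Jurkat cells with NFAT-driven β-lactamase reporter and co-expressed M1 receptor, stimulated with carbachol (final 1 uM, ~EC50), compound titration, 5 h at 37 °C. CCF4 loaded 1 h at RT; 460/530 nm ratio gave %activity and AC50.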

[5] = Stat Signaling Pathway (AID 446); settings: ME-180 SIE beta-lactamase reporter, IL-6 stimulated, 5 h; at 7.69 µM (top of the series) unless noted;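 further: ME-180 cervical cancer cells given 40 pM IL-6 alongside compound; SIE-controlled beta-lactamase reporter measured as 460/530 nm FRET emission ratio; on the % scale 0 is the no-effect control and ±100 the full control effect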
Procedure, shortened: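 ME-180 SIE-bla cells; overnight plating; cpd + IL-6 40 pM, 5 h, 37 C; LiveBLAzer 2.5 h RT; 460/530 nm emission ratio. Normalized to 300 pM IL-6 and 125 nM JAK inhibitor controls.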

[6] = target: Glucocorticoid receptor (Homo sapiens) (UniProt P04150); assay: GR-GFP Redistribution (AID 450;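 active means compounds whose dose series gives a full or clear partial fitted curve of increased nuclear translocation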; further: potency means the concentration at half of the fitted maximal effect); settings: U2OS GR-GFP nuclear translocation, laser cytometry, 2 h
[7] = target: Glucocorticoid receptor (Homo sapiens) (UniProt P04150); assay: GR-EFC Redistribution (AID 451; calls by dose curve; further: potency means the concentration at half of the fitted maximal effect); settings: CHO-K1 GR-EFC translocation, beta-gal luminescence, 2 h
Procedure, shortened: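 CHO-K1 cells expressing nuclear EA and GR-ED fragments of b-gal; compounds titrated up to 46 uM final, 2 h at 37 C. GR nuclear translocation read as complemented b-gal luminescence after 1 h RT detection.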

[8] = target: Mitogen-activated protein kinase 10 (Mus musculus) (UniProt Q61831); assay: JNK3 AlphaScreen Assay (AID 530); settings: JNK3 lysate, c-Jun phosphorylation; series mostly up to 57.1 µM;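 further: kinase came from lysate of stimulated human HepG2 cells; signal reports phosphorylation of biotinylated GST-cJun 1-79 at Ser73 with 10 µM ATP; on the % scale 0 is the no-effect control and ±100 the full control effect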
Procedure, shortened: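 Pre-activated (IL-1β/TNFα) JNK3 in HepG2 lysates phosphorylates biotin-GST-cJun(1-79), 10 uM ATP; anti-phospho-cJun(Ser73) AlphaScreen read at room temperature, pH 7.6 Tris buffer. Compounds pre-incubated 15 min as titrations.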

[9] = target: Cytochrome P450 3A4 (Homo sapiens) (UniProt P08684); assay: qHTS Assay for Inhibitors and Substrates of Cytochrome P450 3A4 (AID 884; active means well fitted curve in the direction sought with a large enough effect; an effect the other way counts as inactive or inconclusive; further: potency means the concentration at half of the fitted maximal effect; nearly all actives have a fitted effect of over 50% in size); settings: recombinant CYP3A4, Luciferin-PPXE luminescence; series mostly up to 57.1 µM
Procedure, shortened: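 20 nM human CYP3A4 with 25 uM Luciferin-PPXE (at KM) in 200 mM KPO4, preincubated 10 min with compound; NADPH regeneration started a 60 min RT reaction. Luciferin detected by luminescence, normalized to 57 uM ketoconazole as full inhibition.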

[10] = target: Cytochrome P450 3A4 (Homo sapiens) (UniProt P08684); assay: qHTS Assay for Activators of Cytochrome P450 3A4 (AID 885; active means well fitted curve in the direction sought with a large enough effect; an effect the other way counts as inactive or inconclusive; further: nearly all actives have a fitted effect of over 65% in size); settings: recombinant CYP3A4, Luciferin-PPXE luminescence, 60 min; series mostly up to 57.1 µM
Procedure, shortened: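 20nM CYP3A4 + 25uM Luciferin-PPXE (=KM), 200mM KPO4; cpd 10 min RT; NADPH regen, 60 min RT; stop w/ detection buffer, 20 min; luminescence. Normalized to 57 uM ketoconazole.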

[11] = Confirmation and Secondary Assay for Modulators of Hemoglobin Beta Chain Splicing at IVS2 654 locus (AID 910; active means well fitted curve in the direction sought with a large enough effect; an effect the other way counts as inactive or inconclusive;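 further: HeLa cells stably carrying EGFP split by mutant beta-globin IVS2-654 intron; % of control where 0% means no effect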); settings: HeLa EGFP-654 splicing reporter, GFP fluorescence, 48 h; series mostly up to 38.3 µM
Procedure, shortened: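 HeLa cells stably expressing EGFP interrupted by β-globin IVS2-654 intron, seeded overnight in Opti-MEM/2% FCS, then treated 2 days at 37 °C. Restored splicing read as total peak GFP intensity per well by laser scanning cytometry (488 nm excitation, 500–520 nm emission); 500 nM antisense PNA as control.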

[12] = Confirmation and Secondary Assay for Modulators of Hemoglobin Beta Chain Splicing at IVS2 705 locus (AID 930; active means well fitted curve in the direction sought with a large enough effect; an effect the other way counts as inactive or inconclusive;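 further: HeLa cells stably expressing the EGFP-705 splicing reporter; GFP fluorescence per well restored by corrected splicing of the IVS2-705 intron in EGFP; % of control where 0% means no effect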); settings: HeLa EGFP-705 splicing reporter, GFP fluorescence, 48 h; series mostly up to 38.3 µM
Procedure, shortened: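 Stable HeLa line with EGFP disrupted by mutant beta-globin intron 2 (705). Overnight attachment, then 2 days of compound at 37C, 5% CO2. Signal: peak GFP intensity summed over objects 5-250 µm.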

[13] = qHTS Assay for Lipid Storage Modulators (AID 1519; calls by dose curve); settings: Drosophila S3 cells, BODIPY lipid droplet/cell ratio, laser cytometry, cells loaded with oleic acid; for activity change, negative = inhibition: at 57.5 µM (top of the series)
Procedure, shortened: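 Cells seeded at 5,000 per well were treated with compounds over a concentration series and loaded with oleic acid (400 uM, as added). Lipid droplet fluorescence (488 nm excitation, 500-530 nm channel) was read by laser-scanning cytometry and normalized to 20 uM Triacsin C.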

[14] = target: Ubiquitin carboxyl-terminal hydrolase 1 (Homo sapiens) (UniProt O94782); assay: Inhibitors of USP1/UAF1: Pilot qHTS (AID 504865; active means well fitted curve in the direction sought with a large enough effect; an effect the other way counts as inactive or inconclusive;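 further: rhodamine fluorescence freed from ubiquitin-rhodamine substrate followed over time; top concentration of the series differs between compounds; on the % scale 0 is the no-effect control and ±100 the full control effect; nearly all actives have a fitted effect of over 35% in size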); settings: purified USP1/UAF1, Ub-rhodamine cleavage fluorescence; series mostly up to 54.9 µM
Procedure, shortened: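 USP1/UAF1 complex (1nM) preincubated with compound 15 min at room temperature, then Ub-Rho substrate (150nM final) added. Fluorescence read kinetically at 480/540 nm, 6 reads every 60 seconds. Buffer: 50mM HEPES pH 7.8, 0.5mM EDTA, 0.1 mg/ml BSA, 1mM TCEP, 0.01% Tween-20.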

[15] = target: 3',5'-cyclic-AMP phosphodiesterase 4B (Homo sapiens) (UniProt Q07343); assay: qHTS Assay for Inhibitors of PDE-IV (AID 607; active means well fitted activation curve with a large enough effect in the main read-out, with a control signal flat, not every such curve was filed as active; further: % of control where 0% means no effect); settings: HEK293 ACTOne CNG channel cells, membrane potential fluorescence; series mostly up to 22.9 µM
Procedure, shortened: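 ACTOne HEK293 cells carry a modified cAMP-gated CNG channel and express endogenous PDE4; plated 1000 cells/well, compounds up to 22.9 uM final. Membrane-potential dye fluorescence (ex 535/em 590) was read; parental cells received 10 uM forskolin + 100 uM RO 20-1724.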

[16] = measured here: cell count channel max response
[17] = measured here: lipid channel max response

Sequence of Lysosomal acid glucosylceramidase (Homo sapiens) (P04062 whole entry, looked up): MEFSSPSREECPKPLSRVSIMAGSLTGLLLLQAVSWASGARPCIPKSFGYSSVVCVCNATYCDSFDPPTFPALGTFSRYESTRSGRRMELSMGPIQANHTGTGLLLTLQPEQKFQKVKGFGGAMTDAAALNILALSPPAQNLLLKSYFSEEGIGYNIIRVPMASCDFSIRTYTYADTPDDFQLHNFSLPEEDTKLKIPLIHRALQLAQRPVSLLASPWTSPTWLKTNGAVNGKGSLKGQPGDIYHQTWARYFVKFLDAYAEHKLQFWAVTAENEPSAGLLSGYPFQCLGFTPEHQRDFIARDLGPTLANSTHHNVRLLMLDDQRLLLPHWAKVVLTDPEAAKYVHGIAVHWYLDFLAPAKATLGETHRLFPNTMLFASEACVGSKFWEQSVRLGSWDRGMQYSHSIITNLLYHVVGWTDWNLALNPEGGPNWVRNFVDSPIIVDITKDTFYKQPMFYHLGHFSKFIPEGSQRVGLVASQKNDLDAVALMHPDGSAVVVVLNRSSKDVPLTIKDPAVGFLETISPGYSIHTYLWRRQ
Sequence of Cytochrome P450 1A2 (Homo sapiens) (P05177 whole entry, looked up): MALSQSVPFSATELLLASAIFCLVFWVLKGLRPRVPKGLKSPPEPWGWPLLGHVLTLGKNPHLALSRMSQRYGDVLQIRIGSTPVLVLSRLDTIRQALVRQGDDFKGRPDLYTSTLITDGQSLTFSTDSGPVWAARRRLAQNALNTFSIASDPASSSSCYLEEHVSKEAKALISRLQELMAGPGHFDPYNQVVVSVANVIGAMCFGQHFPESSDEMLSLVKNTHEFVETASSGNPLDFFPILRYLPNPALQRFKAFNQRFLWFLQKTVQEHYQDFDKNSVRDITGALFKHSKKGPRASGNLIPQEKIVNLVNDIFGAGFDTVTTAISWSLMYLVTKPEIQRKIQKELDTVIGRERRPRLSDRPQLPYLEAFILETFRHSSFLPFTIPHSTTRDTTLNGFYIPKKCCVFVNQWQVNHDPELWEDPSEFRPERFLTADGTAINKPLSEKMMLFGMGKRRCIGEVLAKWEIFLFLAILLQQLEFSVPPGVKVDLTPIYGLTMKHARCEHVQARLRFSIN
Sequence of Glucocorticoid receptor (Homo sapiens) (P04150 whole entry, looked up, the tested form may be a part): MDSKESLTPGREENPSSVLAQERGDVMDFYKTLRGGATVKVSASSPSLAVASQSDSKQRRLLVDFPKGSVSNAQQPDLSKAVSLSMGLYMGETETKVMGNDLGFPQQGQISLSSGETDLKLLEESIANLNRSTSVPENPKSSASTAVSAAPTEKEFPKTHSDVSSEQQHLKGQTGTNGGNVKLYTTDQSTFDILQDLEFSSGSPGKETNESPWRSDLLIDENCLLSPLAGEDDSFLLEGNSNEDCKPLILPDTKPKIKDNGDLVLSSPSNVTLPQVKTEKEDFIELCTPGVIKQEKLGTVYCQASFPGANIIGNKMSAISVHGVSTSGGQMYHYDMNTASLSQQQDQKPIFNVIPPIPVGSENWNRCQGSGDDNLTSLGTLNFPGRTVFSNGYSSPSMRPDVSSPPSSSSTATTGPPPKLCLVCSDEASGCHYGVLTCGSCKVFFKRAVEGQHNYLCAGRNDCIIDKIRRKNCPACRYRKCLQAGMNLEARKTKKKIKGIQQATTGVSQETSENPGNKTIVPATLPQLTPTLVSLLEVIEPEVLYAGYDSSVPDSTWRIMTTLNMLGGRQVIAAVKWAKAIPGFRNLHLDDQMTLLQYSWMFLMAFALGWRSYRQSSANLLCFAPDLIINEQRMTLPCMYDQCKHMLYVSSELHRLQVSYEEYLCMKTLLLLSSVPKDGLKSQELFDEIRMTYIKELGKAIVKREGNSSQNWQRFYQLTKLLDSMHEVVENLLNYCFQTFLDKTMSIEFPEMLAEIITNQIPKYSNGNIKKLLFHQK
Sequence of Cytochrome P450 3A4 (Homo sapiens) (P08684 whole entry, looked up): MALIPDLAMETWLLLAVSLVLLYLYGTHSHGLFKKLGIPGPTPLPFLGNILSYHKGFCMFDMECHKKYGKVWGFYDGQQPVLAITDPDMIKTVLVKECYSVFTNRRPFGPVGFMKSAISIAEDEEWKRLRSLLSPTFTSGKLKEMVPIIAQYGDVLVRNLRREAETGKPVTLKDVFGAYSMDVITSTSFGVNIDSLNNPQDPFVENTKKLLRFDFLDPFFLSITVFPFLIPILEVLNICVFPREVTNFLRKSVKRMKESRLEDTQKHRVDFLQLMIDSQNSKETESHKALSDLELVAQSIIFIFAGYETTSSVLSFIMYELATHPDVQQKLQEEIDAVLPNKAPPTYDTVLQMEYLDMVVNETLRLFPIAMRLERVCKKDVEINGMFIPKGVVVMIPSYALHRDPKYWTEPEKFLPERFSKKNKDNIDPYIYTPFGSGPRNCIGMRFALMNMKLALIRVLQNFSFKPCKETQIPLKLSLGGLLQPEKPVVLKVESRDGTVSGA
Sequence of Ubiquitin carboxyl-terminal hydrolase 1 (Homo sapiens) (O94782 whole entry, looked up): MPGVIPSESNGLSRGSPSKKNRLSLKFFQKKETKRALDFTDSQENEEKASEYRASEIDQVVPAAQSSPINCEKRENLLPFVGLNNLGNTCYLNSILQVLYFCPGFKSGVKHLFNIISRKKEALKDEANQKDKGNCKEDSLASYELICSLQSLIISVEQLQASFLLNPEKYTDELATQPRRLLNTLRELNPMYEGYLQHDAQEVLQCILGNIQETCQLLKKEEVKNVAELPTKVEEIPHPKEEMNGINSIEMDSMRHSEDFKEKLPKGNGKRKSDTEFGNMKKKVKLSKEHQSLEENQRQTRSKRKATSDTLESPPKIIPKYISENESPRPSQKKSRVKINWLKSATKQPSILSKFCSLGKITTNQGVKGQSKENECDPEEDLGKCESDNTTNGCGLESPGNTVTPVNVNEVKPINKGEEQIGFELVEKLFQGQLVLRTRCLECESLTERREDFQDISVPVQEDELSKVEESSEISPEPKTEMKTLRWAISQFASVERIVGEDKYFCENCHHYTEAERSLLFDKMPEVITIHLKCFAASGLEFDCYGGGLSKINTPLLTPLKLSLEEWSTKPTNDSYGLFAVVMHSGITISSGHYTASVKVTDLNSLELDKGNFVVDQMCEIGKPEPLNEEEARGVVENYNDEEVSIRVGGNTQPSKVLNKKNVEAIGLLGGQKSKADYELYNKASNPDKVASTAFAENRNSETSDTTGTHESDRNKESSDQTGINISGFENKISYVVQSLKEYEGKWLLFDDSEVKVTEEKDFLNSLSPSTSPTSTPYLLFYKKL
Sequence of 3',5'-cyclic-AMP phosphodiesterase 4B (Homo sapiens) (Q07343 whole entry, looked up): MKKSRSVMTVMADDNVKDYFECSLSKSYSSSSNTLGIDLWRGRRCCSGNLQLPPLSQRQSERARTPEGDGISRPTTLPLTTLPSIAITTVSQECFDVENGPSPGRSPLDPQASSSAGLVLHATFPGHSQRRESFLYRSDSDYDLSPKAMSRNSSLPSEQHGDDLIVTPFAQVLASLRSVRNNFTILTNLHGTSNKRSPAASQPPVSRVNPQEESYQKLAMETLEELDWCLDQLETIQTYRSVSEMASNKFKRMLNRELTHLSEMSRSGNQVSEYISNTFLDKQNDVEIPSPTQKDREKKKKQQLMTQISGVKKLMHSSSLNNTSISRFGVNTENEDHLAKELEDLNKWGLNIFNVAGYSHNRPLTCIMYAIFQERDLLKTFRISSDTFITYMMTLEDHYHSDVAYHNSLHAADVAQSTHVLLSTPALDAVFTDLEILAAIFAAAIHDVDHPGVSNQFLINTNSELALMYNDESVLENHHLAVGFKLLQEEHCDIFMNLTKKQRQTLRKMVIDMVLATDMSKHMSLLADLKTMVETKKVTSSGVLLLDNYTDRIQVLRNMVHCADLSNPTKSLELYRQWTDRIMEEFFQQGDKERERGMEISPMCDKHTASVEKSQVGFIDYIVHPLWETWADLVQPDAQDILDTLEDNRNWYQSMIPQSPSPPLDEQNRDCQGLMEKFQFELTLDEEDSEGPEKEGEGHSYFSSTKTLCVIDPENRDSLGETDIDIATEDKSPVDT

Structure (SMILES): Cc1cccc(CNc2cc(-c3ccc(C(=O)N(C)C)cc3)ncn2)c1
- Potency [1]: > 11.4 µM (inactive)
- activity change, negative = inhibition [2]: -7.22% (inactive)
- Potency [3]: 15.8 µM (active)
- activity change, negative = inhibition [4]: 13.4% (inactive)
- activity, negative = inhibition [5]: -2.64% (inactive)
- Potency [6]: > 46 µM (inactive)
- Potency [7]: > 46 µM (inactive)
- Potency [8]: inactive
- Potency [9]: 3.16 µM (active)
- Potency [10]: inactive
- Potency [11]: inactive
- outcome [12]: inactive
- activity change, negative = inhibition [13]: 0.763% (inactive)
- max response [13, 16]: 0.996%
- max response [13, 17]: 1.9%
- Potency [14]: inactive

Structure (SMILES): Cc1ccccc1-c1nc(-n2ccnc2)c2ccccc2n1
- Potency [1]: > 11.4 µM (inactive)
- activity change, negative = inhibition [2]: -12.3% (inactive)
- Potency [3]: 0.316 µM (active)
- activity change, negative = inhibition [4]: -10.1% (inactive)
- activity, negative = inhibition [5]: 0.874% (inactive)
- Potency [6]: > 46 µM (inactive)
- Potency [7]: > 46 µM (inactive)
- Potency [8]: inactive
- Potency [9]: 0.398 µM (active)
- Potency [10]: inactive
- activity change, negative = inhibition [13]: 5.99% (inactive)
- max response [13, 16]: -6.87%
- max response [13, 17]: -2.77%

Structure (SMILES): COCCNc1ncnc2ccc(-c3ccccc3CN(C)C)cc12
- Potency [1]: > 11.4 µM (inactive)
- activity change, negative = inhibition [2]: -22.6% (inactive)
- Potency [3]: 25.1 µM (active)
- activity change, negative = inhibition [4]: -6.98% (inactive)
- activity, negative = inhibition [5]: 4.88% (inactive)
- Potency [6]: > 46 µM (inactive)
- Potency [7]: > 46 µM (inactive)
- Potency [8]: inactive
- Potency [15]: inactive
- Potency [10]: inactive
- Potency [11]: inactive
- activity change, negative = inhibition [13]: 12.3% (inactive)
- max response [13, 16]: 13.6%
- max response [13, 17]: 25.7%
- Potency [14]: inactive

Structure (SMILES): Cc1cccc(CNc2ncncc2-c2ccccc2C(F)(F)F)c1
- Potency [1]: > 11.4 µM (inactive)
- activity change, negative = inhibition [2]: -9.35% (inactive)
- Potency [3]: 12.6 µM (active)
- activity change, negative = inhibition [4]: -6.75% (inactive)
- activity, negative = inhibition [5]: -0.642% (inactive)
- Potency [6]: > 46 µM (inactive)
- Potency [7]: > 46 µM (inactive)
- Potency [8]: inactive
- Potency [9]: 0.0794 µM (active)
- Potency [10]: inactive
- Potency [11]: inactive
- outcome [12]: inactive
- activity change, negative = inhibition [13]: 4.45% (inactive)
- max response [13, 16]: -2.27%
- max response [13, 17]: 3.62%

Structure (SMILES): COc1ccc2[nH]cc(CCNc3cc(-c4ccoc4)ncn3)c2c1
- Potency [1]: > 11.4 µM (inactive)
- activity change, negative = inhibition [2]: -5.94% (inactive)
- Potency [3]: 0.631 µM (active)
- activity change, negative = inhibition [4]: 2.58% (inactive)
- activity, negative = inhibition [5]: 2.87% (inactive)
- Potency [6]: > 46 µM (inactive)
- Potency [7]: > 46 µM (inactive)
- Potency [8]: inactive
- Potency [15]: inactive
- Potency [10]: inactive
- Potency [11]: inactive
- outcome [12]: inactive
- activity change, negative = inhibition [13]: 11% (inactive)
- max response [13, 16]: 6.67%
- max response [13, 17]: 17.6%
- Potency [14]: inactive
